Laboratory results reported in PubChem BioAssay.
Activity calls are given as the source filed them. Unless noted, no rule for the calls is given here.

How the values were obtained:
[1] = test system: Wnt5a (protein binding on small-molecule microarray); test: small molecules binding Wnt5a protein – biophysical, small-molecule microarray, 635/667 nm fluorescence, primary screen (AID 1142); details: 635 nm fluorescence, higher = more signal;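 also: fluorescence read at 667 nm with signal to noise per printed feature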
[2] = ATP-based viability of Huh7 replicon cells – cell-based, CellTiter-Glo luminescence, basal, 48 h, cytotoxicity control for HCV replication inhibitor project, primary screen (AID 1143); details: higher = more signal, called active from +8 up or from −8 down;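 also: Huh7 hepatoma cells carrying a hepatitis C replication reporter with no stimulus; test concentration not given here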
[3] = Pseudomonas biofilm growth suppression – PAO1 strain, BacTiter-Glo luminescence, LB-PBS, primary screen (AID 1144); details: P. aeruginosa PAO1 biofilm, 12 h, higher = more signal
[4] = basal CRE-LacZ reporter activity in PC12 – cell-based, unstimulated, primary screen (AID 1145); details: no forskolin, luminescence, 4.5 h, higher = more signal, called active from +8 up or from −8 down
[5] = forskolin-driven CRE-LacZ activity in PC12 – cell-based, CRE-LacZ reporter, forskolin-stimulated, primary screen (AID 1146); details: luminescence, 4.5 h, higher = more signal, called active from +8 up or from −8 down;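 also: PC12 cells with 6xCRE LacZ reporter stimulated by forskolin 10 µM; beta-galactosidase reporter signal reflecting CREB driven transcription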
[6] = biological target: Streptavidin (Streptomyces avidinii) (UniProt P22629); test: compounds binding control protein streptavidin – biophysical, small-molecule microarray, 635/667 nm fluorescence, artefact control for SMM compound annotation, primary screen (AID 1147); details: higher = more signal;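 also: signal reflects streptavidin binding to arrayed compounds as a control protein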
[7] = probe aInhba binding on compound microarray – biochemical, small-molecule microarray, 635/667 nm fluorescence, primary screen (AID 1148); details: higher = more signal;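 also: score merges 667nm spot fluorescence with signal-to-noise for antibody binding to printed compounds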
Torsin-1A (Homo sapiens) [8] = biological target: Torsin-1A (Homo sapiens) (UniProt O14656); test: TOR1A wild-type binding on microarray – cell lysate, small-molecule microarray, lysate, 635/667 nm, primary screen (AID 1149); details: COS7 hTOR1A-WT lysate, 635 nm fluorescence, higher = more signal
Torsin-1A (Homo sapiens) [9] = biological target: Torsin-1A (Homo sapiens) (UniProt O14656); test: torsin A mutant lysate binding on microarrays – cell lysate, small-molecule microarray, COS7 lysate, 635/667 nm fluorescence, primary screen (AID 1150); details: COS7 hTOR1A mutant lysate, 635 nm fluorescence, higher = more signal;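 also: score pools 667 nm emission and signal to noise measuring lysate protein binding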
[10] = test system: Sonic hedgehog protein (Shh); test: Sonic hedgehog microarray binding compounds – biochemical, small-molecule microarray, 635/667 nm fluorescence, primary screen (AID 1151); details: 635 nm fluorescence, higher = more signal;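 also: Shh protein binding to compounds spotted on small-molecule microarray slides; score combines spot fluorescence intensity with signal-to-noise across triplicate slides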
[11] = optical density shifts of acrAB sulA E. coli – strain DRC41, OD650, 48 h, E. coli filamentation inducer project, primary screen (AID 1152); details: higher = more signal, called active from +8 up or from −8 down;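 also: E. coli MC1000 strain DRC41 lacking acrAB efflux pump and sulA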
[12] = probe aLefty1 binding on compound microarray – biochemical, small-molecule microarray, 635/667 nm fluorescence, primary screen (AID 1153); details: higher = more signal;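 also: score merges spot fluorescence with signal-to-noise ratio from the scanned slide images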
[13] = plasmodial surface anion channel blockers, osmotic lysis – cell-based, P. falciparum Indochina, OD700, 1 h, primary screen (AID 1154); details: P. falciparum Indochina infected RBC osmotic lysis, higher = more signal, called active from +8 up or from −8 down
[14] = plasmodial surface anion channel blockers, osmotic lysis – cell-based, P. falciparum Indochina, OD700, 2 h, primary screen (AID 1155);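 also: lysis reports solute entry through the parasite surface anion channel PSAC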; details: P. falciparum Indochina infected erythrocytes, higher = more signal, called active from +8 up or from −8 down
[15] = changes in parasitized red cell lysis, either direction – P. falciparum Indochina, OD700, 3 h, PSAC antagonist project, primary screen (AID 1156); details: P. falciparum-infected erythrocytes, osmotic lysis, higher = more signal, called active from +8 up or from −8 down
[16] = plasmodial surface anion channel blockers, osmotic lysis – cell-based, P. falciparum Indochina, OD700, 18 h, primary screen (AID 1157); details: P. falciparum Indochina infected erythrocytes, osmotic lysis OD700, 18 h; higher = more signal, called active from +8 up or from −8 down
[17] = S6 kinase pathway phospho-S6 level changes – cell-based, A549, cytoblot, luminescence, serum-stimulated, primary screen (AID 1158); details: 5 h, higher = more signal;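 also: serum-stimulated A549 lung adenocarcinoma cells; signal is phosphorylated S6 detected by cytoblot immunostaining with HRP secondary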
[18] = biological target: NADPH oxidase 2 (Homo sapiens) (UniProt P04839); test: compounds shifting NOX2 Amplex Red fluorescence – cell-based, HEK293-NOX2, PMA-stimulated, NOX inhibitor project, primary screen (AID 1159); details: 45 min, higher = more signal, called active from +8 up or from −8 down; also: test concentration not given here
[19] = biological target: NADPH oxidase 4 (Homo sapiens) (UniProt Q9NPH5); test: compounds shifting NOX4 Amplex Red fluorescence – cell-based, HEK293-NOX4, tetracycline-induced, NOX inhibitor project, primary screen (AID 1160); details: HEK293-NOX4, Amplex Red H2O2 fluorescence, 45 min; higher = more signal, called active from +8 up or from −8 down
[20] = biological target: NADPH oxidase 5 (Homo sapiens) (UniProt Q96PH1); test: compounds shifting NOX5 Amplex Red fluorescence – cell-based, HEK293-NOX5, NOX inhibitor project, primary screen (AID 1161); details: HEK293-NOX5, ionomycin, 45 min, higher = more signal
NADPH oxidase 5 (Homo sapiens), sequence (Q96PH1 whole entry, looked up): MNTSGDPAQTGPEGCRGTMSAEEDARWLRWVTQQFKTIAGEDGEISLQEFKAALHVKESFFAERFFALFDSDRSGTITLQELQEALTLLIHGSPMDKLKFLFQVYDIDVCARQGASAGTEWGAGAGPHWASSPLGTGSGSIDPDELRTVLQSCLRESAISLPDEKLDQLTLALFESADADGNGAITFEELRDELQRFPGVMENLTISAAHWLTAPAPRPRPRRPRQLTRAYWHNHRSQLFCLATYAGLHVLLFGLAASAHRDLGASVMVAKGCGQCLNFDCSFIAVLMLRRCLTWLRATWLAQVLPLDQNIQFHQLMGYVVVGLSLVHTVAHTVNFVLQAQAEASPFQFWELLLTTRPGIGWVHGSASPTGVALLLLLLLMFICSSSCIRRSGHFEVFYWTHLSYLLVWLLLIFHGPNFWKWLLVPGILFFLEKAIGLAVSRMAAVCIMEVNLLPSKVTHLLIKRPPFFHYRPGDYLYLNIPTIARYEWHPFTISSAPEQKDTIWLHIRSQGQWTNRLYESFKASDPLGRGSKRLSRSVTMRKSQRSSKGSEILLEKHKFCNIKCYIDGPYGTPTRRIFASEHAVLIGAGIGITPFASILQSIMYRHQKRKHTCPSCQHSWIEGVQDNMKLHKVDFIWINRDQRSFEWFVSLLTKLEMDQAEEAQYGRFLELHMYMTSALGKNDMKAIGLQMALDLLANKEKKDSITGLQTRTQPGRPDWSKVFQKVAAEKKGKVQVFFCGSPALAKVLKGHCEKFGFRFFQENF

Torsin-1A (Homo sapiens), sequence (O14656 whole entry, looked up): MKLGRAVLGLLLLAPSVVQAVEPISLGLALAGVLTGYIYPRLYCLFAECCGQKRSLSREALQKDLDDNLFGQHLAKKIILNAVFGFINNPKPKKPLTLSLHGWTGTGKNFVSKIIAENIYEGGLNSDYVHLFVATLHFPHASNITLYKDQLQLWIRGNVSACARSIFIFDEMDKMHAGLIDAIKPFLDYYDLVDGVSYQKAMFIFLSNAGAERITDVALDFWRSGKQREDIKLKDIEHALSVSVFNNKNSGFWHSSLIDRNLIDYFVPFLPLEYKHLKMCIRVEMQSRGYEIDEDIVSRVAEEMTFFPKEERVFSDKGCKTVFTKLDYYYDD
Streptavidin (Streptomyces avidinii), sequence (P22629 whole entry, looked up): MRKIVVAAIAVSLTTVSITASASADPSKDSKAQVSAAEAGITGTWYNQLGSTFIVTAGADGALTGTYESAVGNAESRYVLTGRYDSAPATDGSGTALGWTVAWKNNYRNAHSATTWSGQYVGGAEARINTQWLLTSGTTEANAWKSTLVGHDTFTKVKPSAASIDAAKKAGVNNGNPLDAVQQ
NADPH oxidase 4 (Homo sapiens), sequence (Q9NPH5 whole entry, looked up): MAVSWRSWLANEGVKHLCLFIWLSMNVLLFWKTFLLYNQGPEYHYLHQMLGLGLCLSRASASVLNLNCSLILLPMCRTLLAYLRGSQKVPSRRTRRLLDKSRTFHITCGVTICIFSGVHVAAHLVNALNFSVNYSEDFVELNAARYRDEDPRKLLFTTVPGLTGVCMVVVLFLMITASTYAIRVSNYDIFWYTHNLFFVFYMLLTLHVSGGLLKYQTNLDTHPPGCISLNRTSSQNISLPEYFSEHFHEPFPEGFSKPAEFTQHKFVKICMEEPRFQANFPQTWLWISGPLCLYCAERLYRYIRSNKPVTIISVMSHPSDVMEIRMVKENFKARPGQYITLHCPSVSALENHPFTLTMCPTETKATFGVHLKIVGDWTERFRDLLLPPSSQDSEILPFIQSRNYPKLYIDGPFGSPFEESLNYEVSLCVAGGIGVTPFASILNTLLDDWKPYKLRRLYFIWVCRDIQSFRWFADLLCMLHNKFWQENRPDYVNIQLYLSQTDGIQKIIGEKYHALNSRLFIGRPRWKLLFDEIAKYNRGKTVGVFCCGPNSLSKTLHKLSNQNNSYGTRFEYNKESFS
NADPH oxidase 2 (Homo sapiens), sequence (P04839 whole entry, looked up): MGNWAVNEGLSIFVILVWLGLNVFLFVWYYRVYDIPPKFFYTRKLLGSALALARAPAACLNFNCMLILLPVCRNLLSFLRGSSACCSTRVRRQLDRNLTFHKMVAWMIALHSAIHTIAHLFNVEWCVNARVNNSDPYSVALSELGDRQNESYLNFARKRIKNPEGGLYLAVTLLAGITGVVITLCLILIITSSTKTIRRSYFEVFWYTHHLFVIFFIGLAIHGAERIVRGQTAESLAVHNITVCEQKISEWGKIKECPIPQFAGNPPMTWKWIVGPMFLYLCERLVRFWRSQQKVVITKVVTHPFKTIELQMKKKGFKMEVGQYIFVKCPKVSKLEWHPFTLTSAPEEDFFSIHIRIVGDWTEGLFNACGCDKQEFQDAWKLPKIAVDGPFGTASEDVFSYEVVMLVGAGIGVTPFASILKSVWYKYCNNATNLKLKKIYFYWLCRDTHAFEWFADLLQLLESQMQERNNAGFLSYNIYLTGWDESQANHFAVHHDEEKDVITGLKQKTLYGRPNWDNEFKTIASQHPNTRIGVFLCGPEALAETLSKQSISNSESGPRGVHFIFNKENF

Row | Structure (SMILES) | composite z-score [1] | z-score [2] | z-score [3] | z-score [4] | z-score [5] | composite z-score [6] | composite z-score [7] | composite z-score (Torsin-1A (Homo sapiens) [8]) | composite z-score (Torsin-1A (Homo sapiens) [9]) | composite z-score [10] | z-score [11] | composite z-score [12] | z-score [13] | z-score [14] | z-score [15] | z-score [16] | z-score [17] | z-score [18] | z-score [19] | z-score [20]
1 | C[N+](C)(C)CCCCNC(=O)[C@H]1C[C@H]2C(=O)N[C@@H](Cc3ccccc3)C(=O)N2[C@H]1c1cccc(OCCO)c1 | 0.278 | -0.15 (inactive) | -0.495 (inactive) | -0.13 (inactive) | -0.384 (inactive) | 0.313 | 0.152 | 0.971 | 0.342 | 2.23 | 0.0946 (inactive) | 0.186 | 5.34 (inactive) | 0.772 (inactive) | -0.835 (inactive) | 0.818 (inactive) | 0.17 | -0.423 (inactive) | -0.824 (inactive) | -0.418
2 | C=CC1c2cc(O)c(OC)cc2CCN1C (stereo not given) | -0.148 | 0.235 (inactive) | 0.51 (inactive) | 0.182 (inactive) | -0.439 (inactive) | -0.0377 | -0.0695 | -0.45 | -0.231 | -0.881 | -0.664 (inactive) | -0.101 | 0.994 (inactive) | -0.152 (inactive) | -0.969 (inactive) | -0.214 (inactive) | -0.466 | -4.27 (inactive) | -2.63 (inactive) | -3.08
3 | COc1cc(OC)c(C(O)C2C=CC3C(=O)N(c4ccccc4)C(=O)C3N2Nc2ccc(C(C)C)cc2)cc1Br (stereo not given) | 0.386 | -0.942 (inactive) | -1.49 (inactive) | 1.78 (inactive) | -0.567 (inactive) | 1.71 | 0.136 | 0.255 | 0.345 | 0.415 | 0.857 (inactive) | -0.0889 | 2.94 (inactive) | 1.93 (inactive) | -0.255 (inactive) | 1.49 (inactive) | -1.06 | 0.0256 (inactive) | -3.73 (inactive) | -2.24
4 | CC1CC/C=C\[C@H]2OC34C=CCN(Cc5ccccc5)C(=O)[C@H]3N(CCCCCCO)C(=O)[C@@H]4C2C(=O)O1 (stereo not given in full) | -0.523 | -0.649 (inactive) | 2.79 (inactive) | 0.329 (inactive) | 0.138 (inactive) | -0.871 | -0.206 | 1.4 | -0.549 | 0.06 | 0.528 (inactive) | 0.0249 | -0.107 (inactive) | 0.179 (inactive) | 0.731 (inactive) | 0.111 (inactive) | 1.98 | 1.71 (inactive) | 0.185 (inactive) | 2.2
